# Experimental data: the supplement of paper PMC10849652
# Of roughly 7,900 targets only a part is listed; those with a hit were picked by preference. About 0.6% of all pairs of compound and target were hits. Unmarked numbers belong to inactive results.
# Tests used:
# Test in all cases: log2 fold change, soluble protein after heating vs DMSO (PISA); higher = thermal stabilisation; K562 cells, 10 uM, 30 min; active = over 0.2 and 3.5 SD of the protein, either way, in both replicates (recomputed)
# saracatinib = compound: CN1CCN(CCOc2cc(OC3CCOCC3)c3c(Nc4c(Cl)ccc5c4OCO5)ncnc3c2)CC1 [saracatinib]
# Summary of the method: (§1)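 K562 cells at 2×10^6 cells/mL were exposed to 10 μM compound for 30 min, then aliquots were heated for 3 min across 48°C-58°C, pooled, and extracted in PBS containing 0.5% NP-40 at 4°C. The supernatant after 21,000xg for 90 min was taken as soluble protein and measured by TMTpro 16plex LC-MS/MS with channel sums equalised. Thermal stability is reported relative to control samples, with values from duplicates. Fold changes are given on a log2 scale.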
# sotrastaurin = compound: CN1CCN(c2nc(C3=C(c4c[nH]c5ccccc45)C(=O)NC3=O)c3ccccc3n2)CC1 [sotrastaurin]
# Summary of the method: as §1
# alvocidib = compound: CN1CC[C@H](c2c(O)cc(O)c3c(=O)cc(-c4ccccc4Cl)oc23)[C@H](O)C1 [alvocidib]
# Summary of the method: as §1
# Tubastatin A = compound: CN1CCc2c(c3ccccc3n2Cc2ccc(C(=O)NO)cc2)C1 [Tubastatin A]
# Summary of the method: as §1
# [1] = compound: CNC(=O)C1=CC=CC=C1NC2=NC(=NC=C2Cl)NC3=C(C=C(C=C3)N4CCOCC4)OC
# Summary of the method: as §1
# defactinib = compound: CNC(=O)c1ccc(Nc2ncc(C(F)(F)F)c(NCc3nccnc3N(C)S(C)(=O)=O)n2)cc1 [defactinib]
# Summary of the method: as §1
# rucaparib = compound: CNCc1ccc(-c2[nH]c3cc(F)cc4c3c2CCNC4=O)cc1 [rucaparib]
# Summary of the method: as §1
# [2] = compound: CNc1nc(-c2ccc3c(N)n[nH]c3c2)cc(N2C[C@@H](C(=O)NC3CCCCC3)CC[C@H]2C)n1
# Summary of the method: as §1
# encorafenib = compound: COC(=O)N[C@@H](C)CNc1nccc(-c2cn(C(C)C)nc2-c2cc(Cl)cc(NS(C)(=O)=O)c2F)n1 [encorafenib]
# Summary of the method: as §1
# [3] = compound: COC(=O)[C@H](CCSC)NC(=O)C1=C(C=C(C=C1)NC[C@H](CS)N)C2=CC=CC=C2
# Summary of the method: as §1
# [4] = compound: COC1=CC=C(C=C1)CN2C=CC3=C2C=C(C=C3)C(=O)NO
# Summary of the method: as §1
# filanesib = compound: CON(C)C(=O)N1N=C(c2cc(F)ccc2F)S[C@@]1(CCCN)c1ccccc1 [filanesib]
# Summary of the method: as §1
# zotarolimus = compound: CO[C@H]1C[C@@H]2CC[C@@H](C)[C@@](O)(O2)C(=O)C(=O)N2CCCC[C@H]2C(=O)O[C@H]([C@H](C)C[C@@H]2CC[C@H](n3cnnn3)[C@H](OC)C2)CC(=O)[C@H](C)/C=C(\C)[C@@H](O)[C@@H](OC)C(=O)[C@H](C)C[C@H](C)/C=C/C=C/C=C/1C [zotarolimus]
# Summary of the method: as §1
# idasanutlin = compound: COc1cc(C(=O)O)ccc1NC(=O)[C@@H]1N[C@@H](CC(C)(C)C)[C@](C#N)(c2ccc(Cl)cc2F)[C@H]1c1cccc(Cl)c1F [idasanutlin]
# Summary of the method: as §1
# alisertib = compound: COc1cc(Nc2ncc3c(n2)-c2ccc(Cl)cc2C(c2c(F)cccc2OC)=NC3)ccc1C(=O)O [alisertib]
# Summary of the method: as §1
# [5] = compound: COc1cc2nc(-c3cc(F)ccc3O)nc(N[C@@H]3CNC[C@H]3C(C)(C)O)c2cc1OC
# Summary of the method: as §1
# gefitinib = compound: COc1cc2ncnc(Nc3ccc(F)c(Cl)c3)c2cc1OCCCN1CCOCC1 [gefitinib]
# Summary of the method: as §1
# [6] = compound: COc1cccc2cc(-c3nc([C@H]4CC[C@H](C(=O)O)CC4)n4ncnc(N)c34)[nH]c12
# Summary of the method: as §1
# lapatinib = compound: CS(=O)(=O)CCNCc1ccc(-c2ccc3ncnc(Nc4ccc(OCc5cccc(F)c5)c(Cl)c4)c3c2)o1 [lapatinib]
# Summary of the method: as §1
# pictilisib = compound: CS(=O)(=O)N1CCN(Cc2cc3nc(-c4cccc5[nH]ncc45)nc(N4CCOCC4)c3s2)CC1 [pictilisib]
# Summary of the method: as §1
# Sequence of UniProt O95394 (O95394 whole entry, looked up): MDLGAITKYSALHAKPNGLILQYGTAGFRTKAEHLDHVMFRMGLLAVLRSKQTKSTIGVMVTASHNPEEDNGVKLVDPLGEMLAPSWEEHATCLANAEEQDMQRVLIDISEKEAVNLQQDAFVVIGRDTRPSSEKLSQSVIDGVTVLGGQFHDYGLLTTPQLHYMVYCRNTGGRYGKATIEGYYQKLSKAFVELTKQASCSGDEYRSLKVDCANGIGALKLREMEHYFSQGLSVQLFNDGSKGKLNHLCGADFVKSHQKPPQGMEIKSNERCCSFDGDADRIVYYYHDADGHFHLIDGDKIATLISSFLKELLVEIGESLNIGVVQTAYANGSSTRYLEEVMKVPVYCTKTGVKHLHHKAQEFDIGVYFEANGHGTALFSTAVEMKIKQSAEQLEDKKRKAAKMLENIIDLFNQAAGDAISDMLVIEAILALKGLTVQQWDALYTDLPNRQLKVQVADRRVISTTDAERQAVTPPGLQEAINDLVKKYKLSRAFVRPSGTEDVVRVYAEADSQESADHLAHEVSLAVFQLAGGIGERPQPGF
# Sequence of UniProt P09874 (P09874 whole entry, looked up): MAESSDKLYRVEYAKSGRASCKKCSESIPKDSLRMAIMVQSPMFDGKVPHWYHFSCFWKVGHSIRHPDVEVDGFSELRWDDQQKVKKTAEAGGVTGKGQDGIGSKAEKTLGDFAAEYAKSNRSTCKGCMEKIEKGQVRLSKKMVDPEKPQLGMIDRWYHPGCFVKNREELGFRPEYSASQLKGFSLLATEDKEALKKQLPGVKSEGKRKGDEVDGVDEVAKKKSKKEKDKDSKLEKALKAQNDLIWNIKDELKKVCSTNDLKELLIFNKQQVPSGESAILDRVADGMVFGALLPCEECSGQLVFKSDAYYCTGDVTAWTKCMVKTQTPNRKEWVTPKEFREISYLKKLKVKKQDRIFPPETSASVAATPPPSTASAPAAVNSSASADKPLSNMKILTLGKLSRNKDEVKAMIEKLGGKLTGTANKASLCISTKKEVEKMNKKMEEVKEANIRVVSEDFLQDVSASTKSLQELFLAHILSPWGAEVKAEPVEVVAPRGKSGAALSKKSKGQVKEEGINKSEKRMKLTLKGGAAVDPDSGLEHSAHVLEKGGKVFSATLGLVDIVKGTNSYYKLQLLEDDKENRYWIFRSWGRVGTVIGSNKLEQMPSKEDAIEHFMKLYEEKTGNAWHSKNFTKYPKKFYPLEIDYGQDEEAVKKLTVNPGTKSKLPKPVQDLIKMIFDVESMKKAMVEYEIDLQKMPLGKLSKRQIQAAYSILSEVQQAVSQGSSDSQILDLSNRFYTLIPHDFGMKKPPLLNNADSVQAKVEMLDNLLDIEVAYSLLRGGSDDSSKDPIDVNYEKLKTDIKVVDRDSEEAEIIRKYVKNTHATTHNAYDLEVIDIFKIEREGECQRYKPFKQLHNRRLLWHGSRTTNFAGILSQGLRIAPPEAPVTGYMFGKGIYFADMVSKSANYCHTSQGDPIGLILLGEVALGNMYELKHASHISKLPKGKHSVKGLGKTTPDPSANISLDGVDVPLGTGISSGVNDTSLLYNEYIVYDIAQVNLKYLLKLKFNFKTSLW
# Sequence of UniProt Q8NBL1 (Q8NBL1 whole entry, looked up): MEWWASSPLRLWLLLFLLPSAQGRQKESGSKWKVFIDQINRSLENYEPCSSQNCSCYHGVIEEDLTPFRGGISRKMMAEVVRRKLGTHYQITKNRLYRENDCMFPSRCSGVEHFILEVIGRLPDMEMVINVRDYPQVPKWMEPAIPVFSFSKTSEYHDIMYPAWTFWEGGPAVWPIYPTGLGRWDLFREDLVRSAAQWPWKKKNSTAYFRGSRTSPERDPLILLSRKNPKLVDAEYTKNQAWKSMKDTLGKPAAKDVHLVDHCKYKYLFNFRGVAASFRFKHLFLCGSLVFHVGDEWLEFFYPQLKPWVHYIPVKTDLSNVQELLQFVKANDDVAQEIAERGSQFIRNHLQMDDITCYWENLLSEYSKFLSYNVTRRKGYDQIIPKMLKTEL
# Sequence of UniProt P31323 (P31323 whole entry, looked up): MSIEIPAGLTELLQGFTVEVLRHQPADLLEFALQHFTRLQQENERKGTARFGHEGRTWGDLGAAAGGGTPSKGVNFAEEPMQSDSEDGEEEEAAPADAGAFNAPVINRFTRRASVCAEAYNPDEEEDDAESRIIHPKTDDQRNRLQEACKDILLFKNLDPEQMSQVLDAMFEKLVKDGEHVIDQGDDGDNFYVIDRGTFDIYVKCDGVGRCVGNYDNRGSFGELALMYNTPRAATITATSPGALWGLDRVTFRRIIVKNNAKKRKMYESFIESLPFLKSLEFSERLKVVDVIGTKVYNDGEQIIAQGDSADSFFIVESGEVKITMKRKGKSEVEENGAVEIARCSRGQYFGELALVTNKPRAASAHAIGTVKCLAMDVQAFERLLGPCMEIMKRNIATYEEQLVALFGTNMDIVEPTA
# Sequence of UniProt P13861 (P13861 whole entry, looked up): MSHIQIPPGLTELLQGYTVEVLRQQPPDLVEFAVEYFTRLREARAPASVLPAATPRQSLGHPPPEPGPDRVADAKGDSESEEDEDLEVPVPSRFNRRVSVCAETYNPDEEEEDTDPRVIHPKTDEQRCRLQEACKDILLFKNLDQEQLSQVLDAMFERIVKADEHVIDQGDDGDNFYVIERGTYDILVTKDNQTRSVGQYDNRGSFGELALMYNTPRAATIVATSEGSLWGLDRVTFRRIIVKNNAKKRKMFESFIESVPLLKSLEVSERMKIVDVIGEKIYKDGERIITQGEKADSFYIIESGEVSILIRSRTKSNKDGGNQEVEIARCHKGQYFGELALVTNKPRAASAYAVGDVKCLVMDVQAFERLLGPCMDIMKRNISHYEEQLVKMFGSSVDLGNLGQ
# Sequence of UniProt P41247 (P41247 whole entry, looked up): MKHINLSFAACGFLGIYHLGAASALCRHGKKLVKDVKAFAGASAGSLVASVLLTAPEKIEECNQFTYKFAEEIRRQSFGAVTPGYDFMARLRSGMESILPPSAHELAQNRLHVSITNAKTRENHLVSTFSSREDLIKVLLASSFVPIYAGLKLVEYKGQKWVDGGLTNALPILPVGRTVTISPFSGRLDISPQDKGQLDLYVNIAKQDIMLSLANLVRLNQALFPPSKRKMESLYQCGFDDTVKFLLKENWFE
# Sequence of UniProt Q6EEV4 (Q6EEV4 whole entry, looked up): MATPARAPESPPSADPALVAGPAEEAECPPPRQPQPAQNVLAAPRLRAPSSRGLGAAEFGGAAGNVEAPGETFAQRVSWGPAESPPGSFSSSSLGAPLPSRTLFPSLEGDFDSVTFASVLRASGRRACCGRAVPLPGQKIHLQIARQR
# Sequence of UniProt Q9Y3E5 (Q9Y3E5 whole entry, looked up): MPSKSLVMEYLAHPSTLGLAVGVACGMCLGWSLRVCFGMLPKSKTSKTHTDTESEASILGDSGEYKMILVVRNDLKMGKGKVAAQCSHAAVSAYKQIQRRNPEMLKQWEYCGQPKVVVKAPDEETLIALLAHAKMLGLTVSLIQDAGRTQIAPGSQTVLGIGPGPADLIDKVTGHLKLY
# Sequence of UniProt Q2TAL8 (Q2TAL8 whole entry, looked up): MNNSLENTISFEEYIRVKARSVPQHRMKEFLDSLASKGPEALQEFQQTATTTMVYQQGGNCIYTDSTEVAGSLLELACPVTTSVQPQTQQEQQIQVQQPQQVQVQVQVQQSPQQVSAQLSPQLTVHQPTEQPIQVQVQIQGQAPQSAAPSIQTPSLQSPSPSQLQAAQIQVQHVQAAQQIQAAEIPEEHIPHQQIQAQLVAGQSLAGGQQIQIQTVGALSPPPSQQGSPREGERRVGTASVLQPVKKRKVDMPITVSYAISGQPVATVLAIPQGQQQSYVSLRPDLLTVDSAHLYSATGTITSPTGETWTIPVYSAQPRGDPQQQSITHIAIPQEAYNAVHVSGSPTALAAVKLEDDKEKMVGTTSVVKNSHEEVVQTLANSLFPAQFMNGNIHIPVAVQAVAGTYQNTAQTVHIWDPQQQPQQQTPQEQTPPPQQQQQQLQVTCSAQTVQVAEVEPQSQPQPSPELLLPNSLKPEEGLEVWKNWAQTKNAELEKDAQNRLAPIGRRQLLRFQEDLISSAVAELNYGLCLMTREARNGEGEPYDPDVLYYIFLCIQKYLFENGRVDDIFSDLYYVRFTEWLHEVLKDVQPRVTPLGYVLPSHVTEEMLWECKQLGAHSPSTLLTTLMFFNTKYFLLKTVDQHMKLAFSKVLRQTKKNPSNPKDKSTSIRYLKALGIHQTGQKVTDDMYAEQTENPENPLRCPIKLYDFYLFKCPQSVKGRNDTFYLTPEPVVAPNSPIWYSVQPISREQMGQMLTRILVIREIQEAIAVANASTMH
# Sequence of UniProt P53801 (P53801 whole entry, looked up): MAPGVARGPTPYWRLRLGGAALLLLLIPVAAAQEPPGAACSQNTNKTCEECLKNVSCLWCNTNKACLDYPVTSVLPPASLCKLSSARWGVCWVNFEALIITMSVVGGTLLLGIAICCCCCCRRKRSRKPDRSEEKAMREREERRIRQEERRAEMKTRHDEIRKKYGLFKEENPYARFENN
# Sequence of UniProt Q9NR22 (Q9NR22 whole entry, looked up): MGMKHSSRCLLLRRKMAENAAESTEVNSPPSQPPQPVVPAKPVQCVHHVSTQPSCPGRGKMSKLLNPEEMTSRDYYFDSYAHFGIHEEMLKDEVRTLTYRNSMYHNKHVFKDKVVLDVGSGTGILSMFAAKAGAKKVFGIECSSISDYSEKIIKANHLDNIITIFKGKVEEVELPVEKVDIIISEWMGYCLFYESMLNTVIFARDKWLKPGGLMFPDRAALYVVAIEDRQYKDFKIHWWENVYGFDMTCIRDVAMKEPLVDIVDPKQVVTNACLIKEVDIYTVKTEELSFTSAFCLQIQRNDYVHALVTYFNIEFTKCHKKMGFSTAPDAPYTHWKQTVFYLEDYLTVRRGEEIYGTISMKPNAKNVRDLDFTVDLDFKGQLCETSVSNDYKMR
Target,log2 fold change (saracatinib),log2 fold change (sotrastaurin),log2 fold change (alvocidib),log2 fold change (Tubastatin A),log2 fold change [1],log2 fold change (defactinib),log2 fold change (rucaparib),log2 fold change [2],log2 fold change (encorafenib),log2 fold change [3],log2 fold change [4],log2 fold change (filanesib),log2 fold change (zotarolimus),log2 fold change (idasanutlin),log2 fold change (alisertib),log2 fold change [5],log2 fold change (gefitinib),log2 fold change [6],log2 fold change (lapatinib),log2 fold change (pictilisib)
PRKAR2B (UniProt P31323),-0.024,-0.486 (active),-0.053,0.02,-0.168,-0.191,0.086,0.014,0.069,-0.004,-0.032,0.06,0.153,0.05,-0.007,-0.63 (active),-0.026,-0.024,0.048,-0.056
POLR2M (UniProt Q6EEV4),0.011,-0.015,-0.178,-0.131,0.097,-0.081,-0.145,-0.084,-0.047,0.026,-0.046,0.076,0.034,0.046,-0.144,-0.063,0.076,-0.033,-0.084,–
PSMB4 (UniProt P28070),-0.012,0.026,0.078,-0.002,-0.031,0.038,0.019,-0.032,0.011,0.006,-0.033,0.034,-0.011,-0.012,-0.031,-0.074,-0.038,0.005,0.03,-0.026
PARP1 (UniProt P09874),-0.025,-0.104,-0.004,0.037,0.094,-0.089,1.05 (active),0.038,0.079,-0.04,0.091,-0.043,0.048,-0.047,0.039,0.147,0.062,-0.062,-0.082,0.008
POGLUT1 (UniProt Q8NBL1),-0.124,0,0.06,0.009,-0.004,0.039,0.069,-0.063,0.015,0.042,-0.086,0.076,-0.004,0.114,-0.051,0.035,-0.046,-0.132,0.036,-0.099
PTDSS1 (UniProt P48651),-0.011,0.006,0.129,0.048,-0.065,0.13,0.292,0.07,0.224,0.01,-0.015,0.075,0.053,0.124,-0.098,-0.071,0.041,-0.012,0.04,-0.098
PRMT8 (UniProt Q9NR22),0.015,-0.046,-0.029,-0.09,-0.009,-0.039,-0.059,0.052,0.01,-0.122,-0.143,-0.162,-0.014,-0.109,-0.028,-0.019,0.002,0.042,0.145,0.025
PGM3 isoform 4 (UniProt O95394),-0.028,-0.018,-0.062,0.03,-0.011,-0.019,-0.013,0.067,0.024,-0.022,0.052,-0.135,0.007,-0.079,-0.007,0,-0.028,-0.01,-0.014,-0.047
QRICH1 (UniProt Q2TAL8),-0.019,-0.076,-0.127,0.156,-0.036,-0.271,-0.008,-0.004,0.097,0.169,0.015,0.004,-0.022,-0.072,0.071,0.08,0.137,0.032,0.011,–
PNPLA4 (UniProt P41247),-0.267,-0.091,-0.02,0.007,0.058,-0.047,0,0.17,-0.343,-0.011,0.041,-0.184,-0.142,0.003,0.026,-0.133,0.015,0.113,-0.049,–
PIP4K2A (UniProt P48426),0.048,0.011,0.131,-0.001,0.084,0.166,0.013,-0.132,0.1,-0.056,0.022,0.006,-0.002,-0.11,-0.018,0.379 (active),0.017,0.314,-0.054,0.132
PTTG1IP (UniProt P53801),0.021,-0.03,0.004,-0.085,0.062,-0.011,0.013,-0.246,-0.052,0.129,-0.013,-0.186,-0.124,-0.004,-0.046,0.038,0.158,0.007,-0.096,0.086
PTRH2 (UniProt Q9Y3E5),-0.008,0.027,-0.09,-0.052,0.148,-0.009,-0.002,-0.051,0.017,0,0.403 (active),-0.033,0.01,-0.076,-0.009,0.07,0.015,0.001,0.012,-0.005
PRKAR2A (UniProt P13861),0.034,-0.121,-0.023,-0.029,0.027,-0.02,-0.015,-0.04,0.017,-0.015,-0.033,-0.021,0.013,-0.009,-0.058,-0.493 (active),0.048,0.006,0.034,0.057
PRKAB2 (UniProt O43741),-0.064,-0.077,-0.094,0.039,-0.159,-0.084,-0.371,-0.022,0.118,-0.036,0.038,-0.167,0.109,0.14,0.053,-0.074,0.004,0.057,0.131,0.111
